# IDE cell inh: inhibits human insulin-degrading enzyme in HEK cells | P14735 | FAbetaB cleavage, fluorescence polarization | inhibition, % at 5.59 µM | 320,000 compounds, 0.41% hits | AID 434962;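 active = percent inhibition above the average of all tested compounds plus 3 SD, set per screening campaign, cut at about 16% in these data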;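 also: IDE supplied by intact live HEK cells; FP after avidin binding of uncleaved biotin substrate so inhibition keeps polarization high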
# GLD-1 RNA inh: GLD-1-TGE RNA interaction inhibition (C. elegans) | Q17339 | purified GLD-1 + fluorescein TGE RNA, fluorescence polarization | inhibition, % at 5.96 µM | 320,000 compounds, 0.44% hits;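 active = percent inhibition above a per-plate cutoff, the plate mean of test compounds plus 3 SD, cut at about 30% in these data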
# Bcl-xL primary: inhibitors of human Bcl-xL. inhibition, % at 10.9 µM. Q07817. GST-Bcl-xL / FITC-Bim BH3 peptide fluorescence polarization. 320,000 compounds, 0.7% hits;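 active = inhibition above the mean of all tested compounds plus 3 SD, cutoff set per campaign, cut at about 30% in these data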;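 also: inhibitors lower millipolarization by displacing the labeled peptide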
# Target sequence (Q07817 whole entry, looked up): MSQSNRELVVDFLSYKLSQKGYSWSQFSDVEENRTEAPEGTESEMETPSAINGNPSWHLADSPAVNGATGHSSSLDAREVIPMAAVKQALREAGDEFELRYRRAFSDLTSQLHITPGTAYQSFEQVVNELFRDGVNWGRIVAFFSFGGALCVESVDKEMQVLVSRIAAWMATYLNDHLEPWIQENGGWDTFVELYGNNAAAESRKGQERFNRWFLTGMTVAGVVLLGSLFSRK
# MCL1-BIM inh: disrupts human MCL1 binding to BIM-BH3 peptide; Q07820; GST-MCL1 / FITC-Bim-BH3 fluorescence polarization; inhibition, % at 10.9 µM; 320,000 compounds, 0.68% hits; AID 2057;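 active = inhibition above the mean inhibition of all tested compounds plus 3 SD, set per campaign, cut at about 40% in these data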;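 also: higher means more loss of mP so more displacement of Bim peptide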
# IDE act: activators of human insulin-degrading enzyme in cells. activation, % at 5.96 µM. 340,000 compounds, 0.073% hits. HEK cells, FAbeta-B cleavage, fluorescence polarization; 0% vehicle, 100% cell-free pure enzyme wells. P14735;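 active = activation above the mean of all tested compounds plus 3 SD, set per screening campaign, cut at about 17% in these data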
# MEX-5 binding: C. elegans MEX-5 TCR-2 RNA binding activity; MEX-5/FITC-TCR2 RNA binding, fluorescence polarization; hits give low values; activity score (negative = inhibition of binding), % at 10 µM; 300,000 compounds, 0.38% hits; AID 1832;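 active = inhibition past about -25% in most replicates, and total fluorescence under double the plate's negative control median, limit read from the data; inconclusive = replicates evenly split on the limit, or fluorescence at least double controls; inactive = too little inhibition in most replicates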
# A number is an active result; 0 = inactive; ? = inconclusive; - = no result given. Hits are enriched below; roughly 1.5% of the tested compounds scored in any of these assays.
SMILES,IDE cell inh,GLD-1 RNA inh,Bcl-xL primary,MCL1-BIM inh,IDE act,MEX-5 binding
O=C(O)c1ccccc1NS(=O)(=O)c1cccc(C(F)(F)F)c1,0,0,0,0,0,0
O=C(NC(Cc1c[nH]c2ccccc12)C(=O)NCc1ccc(F)cc1)OCc1ccccc1 (stereo not given),0,0,0,0,0,0
CC(=O)Nc1nonc1NC(=O)CSc1ccccn1,0,83,0,0,0,0
CN1CCN(c2cc(N3CCN(C(=O)c4ccco4)CC3)c3c4c(onc24)-c2ccccc2C3=O)CC1,0,0,37,43,0,0
Nc1cccc(Nc2ccccc2)c1,0,0,50,0,0,0
Oc1ccc(C2C=C(c3ccc(F)cc3)Nc3ncnn32)cc1 (stereo not given),-,-,-,-,0,0
CSc1nc(N)c2c3c(sc2n1)COC(C(C)C)C3 (stereo not given),0,0,0,0,0,0
CCOC(=O)c1cc(-c2ccccc2)nc2nc(N(CC)CC)sc12,0,0,0,0,0,0
COC(=O)[C@H]1[C@H]2C[C@@H]3c4[nH]c5cc(OC)ccc5c4CCN3C[C@H]2C[C@@H](OC(=O)c2cc(OC)c(OC)c(OC)c2)[C@@H]1OC,0,0,0,0,0,-
CCCCN(C)C(=O)CCC(=O)NNc1nc2ccccc2c2nc(C)nn12,0,0,0,0,0,-31.9
CC(=O)Oc1c(C)cc(Cl)cc1C(=O)Nc1ccc([N+](=O)[O-])cc1Cl,0,0,0,0,0,0
NC(=O)c1c(NC(=O)c2c(F)cccc2F)sc2c1CCN(Cc1ccccc1)C2,0,0,0,0,0,-35
CCOC(=O)C1=C(c2ccccc2)NC(N)=NC1c1ccc(OCc2ccc(Cl)cc2)c(OC)c1 (stereo not given),0,0,0,0,19,0
O=S(=O)(c1cccs1)N1CCN(c2ccccc2)CC1,0,0,0,0,0,0
COc1cc(/C=C2/S/C(=N/S(=O)(=O)c3ccccc3)NC2=O)c([N+](=O)[O-])cc1OC,0,0,39.9,46.2,0,0
COc1ccc(C(=O)c2ccc([N+](=O)[O-])cc2)c(OC)c1OC,-,-,-,-,0,-
CN(CC(=O)Nc1ccc(Cl)cc1)CC(=O)Nc1cccc(Br)c1,0,0,0,0,0,0
CCC(C)(C)n1nnnc1C(C(C)C)N(Cc1ccco1)Cc1cc2cc3c(cc2[nH]c1=O)OCO3 (stereo not given),0,0,45.5,46.3,0,0
c1cc2c(cc1NC1CCCCCC1)OCO2,0,0,33.8,47.4,0,0
CC(C)(C)NC(=O)NC(=O)CN1CCc2ccccc21,0,0,0,0,0,0
Cc1cc(=O)[nH]c(N/N=C/c2ccc(O)c(O)c2)n1,0,0,0,0,0,-42
Cc1nnc(N2C(=O)C(O)=C(C(=O)c3ccco3)C2c2cccc([N+](=O)[O-])c2)s1 (stereo not given),0,0,0,0,0,0
CCCc1cc(=O)[nH]c(-n2[nH]c3c(c2=O)CCCC3)n1,19,0,47,0,0,0
CCN(CC)C(=O)Oc1ccc2c(c1)O/C(=C\c1ccco1)C2=O,0,0,0,0,0,0
NS(=O)(=O)c1ccc(NC(=O)C2Cc3ccccc3CN2C(=O)c2ccco2)cc1 (stereo not given),0,0,37.8,0,0,0
SMILES,IDE cell inh,GLD-1 RNA inh,Bcl-xL primary,MCL1-BIM inh,IDE act,MEX-5 binding
Cn1c(=O)c(C(=O)Nc2ccccc2S(N)(=O)=O)c(O)c2ccccc21,0,0,34.0,0,0,0
Cc1ccc(NC(=S)c2ccc3ccccc3n2)c(C)c1,0,0,0,0,0,-38
COc1ccc(OC)c(NC(=S)NCc2ccccc2OC)c1,0,0,30.4,0,0,0
CC(C)Oc1ccc(CN2CCCC(CO)(Cc3ccc(F)cc3)C2)cc1 (stereo not given),0,0,36,46,0,0
O=C(N=C1SC2CS(=O)(=O)CC2N1Cc1ccccc1)C1CCCCC1 (stereo not given),0,0,0,0,0,0
Cc1c(Br)c([N+](=O)[O-])nn1CC(=O)Nc1ccc(C(N)=O)cc1,0,0,0,0,0,0
CCC(C)NC(=O)c1ccc(CN2CCc3ccccc3C2)cc1 (stereo not given),0,0,0,0,0,0

# High-throughput results (PubChem)
